MEKK3 PB1 HTS: raises or lowers MEK5 binding to the human MEKK3 PB1 domain; Q99759; bead-based flow cytometry, Alexa488-MEK5 binding to MEKK3; actives lie on both sides; 0 = blocked by unlabeled MEK5, 100 = vehicle; binding response (% of control), % at 10 µM; 1.4% of 290,000 active; AID 1529;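 active = binding response more than 3 SD above or below the average of its plate-row segment, actives on both sides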;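 also: Alexa488 bead fluorescence after subtracting the streptavidin-only scavenger bead signal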
Target sequence (Q99759 whole entry, looked up, the tested form may be a part): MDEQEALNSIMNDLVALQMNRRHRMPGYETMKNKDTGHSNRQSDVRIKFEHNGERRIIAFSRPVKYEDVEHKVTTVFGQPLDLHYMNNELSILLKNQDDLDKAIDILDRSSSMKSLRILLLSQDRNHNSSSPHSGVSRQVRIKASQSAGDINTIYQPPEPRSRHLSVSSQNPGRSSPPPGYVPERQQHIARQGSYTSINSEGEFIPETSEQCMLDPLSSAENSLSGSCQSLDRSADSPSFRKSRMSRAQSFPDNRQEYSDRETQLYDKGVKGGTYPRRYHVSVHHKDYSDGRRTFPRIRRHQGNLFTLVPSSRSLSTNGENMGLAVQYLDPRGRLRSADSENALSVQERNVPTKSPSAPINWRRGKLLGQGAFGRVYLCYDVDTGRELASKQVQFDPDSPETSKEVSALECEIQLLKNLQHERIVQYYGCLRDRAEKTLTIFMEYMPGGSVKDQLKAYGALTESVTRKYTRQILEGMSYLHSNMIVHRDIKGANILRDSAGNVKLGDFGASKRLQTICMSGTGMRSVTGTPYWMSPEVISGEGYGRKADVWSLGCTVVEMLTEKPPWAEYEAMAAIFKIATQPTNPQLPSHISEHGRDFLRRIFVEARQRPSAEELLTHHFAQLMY
ATG4B inh: inhibitors of human ATG4B cysteine protease; AID 504462; 0.51% of 340,000 active; Q9Y4P1; ATG4B cleavage of LC3-PLA2, NBD-HPC fluorescence, 1 h; inhibition, % at 8.33 µM; in the data active = inhibition above about 40%
MEKK2mut PB1 HTS: signal of MEK5 binding to mutant human MEKK2 PB1 domain; bead flow cytometry, Alexa488-MEK5 binding to MEKK2 mutant; AID 1530; 0.35% of 290,000 active; percent response, % at 10 µM; in the data active = percent response above about 24%, passing the limit was not always enough
PREPL inh: inhibits the human prolyl oligopeptidase-like enzyme; Q4J6C6; recombinant PREPL, fluorescence polarization activity-based probe; inhibition, % at 5.96 µM; 0.68% of 320,000 active; AID 2751; in the data active = inhibition above about 43%;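 also: 0% = enzyme with DMSO and 100% = wells lacking enzyme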
MEKK2wt PB1 HTS: raises or lowers MEK5 binding to wildtype human MEKK2 PB1 domain | AID 1531 | 1.1% of 290,000 active | Q9Y2U5 | binding response (% of control), % at 10 µM | bead flow cytometry, Alexa488-MEK5 binding to MEKK2 WT; actives lie on both sides; in the data active = binding response below about 67% or above about 130%
UBC13 inh: blocks human UBC13 polyubiquitin chain formation; P61088; TR-FRET; inhibition, % at 20 µM; 0.47% of 330,000 active; AID 485273; in the data active = inhibition above about 45%, passing the limit was not always enough
MEKK2wt confirm: raises or lowers MEK5 binding to wildtype human MEKK2, retest | shares compounds with MEKK3 PB1 HTS | bead flow cytometry, Alexa488-MEK5 binding to MEKK2 WT; actives lie on both sides | binding response (% of control), % at 10 µM | 2.4% of 5,900 active; in the data active = binding response below about 16% or above about 210%; inactive = in between
MEKK2mut confirm: signal of MEK5 binding to mutant human MEKK2, retest; percent response, % at 10 µM; bead flow cytometry, Alexa488-MEK5 binding to MEKK2 mutant; shares compounds with MEKK3 PB1 HTS; AID 1893; 2% of 5,900 active; in the data active = percent response mostly above about 71%, no sharp cut-off; inactive = mostly below about 38%;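 also: higher means compound restores mutant binding toward wildtype level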
MEKK3-MEK5 inh: confirmation of inhibitors of MEK5 binding to human MEKK3. shares compounds with MEKK3 PB1 HTS. bead flow cytometry, Alexa488-MEK5 binding to MEKK3; hits give low values. binding response (% of control), % at 10 µM. 1.8% of 5,900 active. AID 1894;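 active = binding response below 72% of control, or above a set upper limit, though filed actives all read lower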;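 also: 100% = DMSO only wells and 0% = binding blocked by excess unlabeled MEK5; lower values mean stronger disruption of MEK5 binding to MEKK3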
* hit, by the source's call; x = no result shown; ! = not active in a repeat; [ ] = remark or other dose. Only some compounds are listed: those with a hit (about 3.1% of all), similar ones and a draw of the others.

SMILES	MEKK3 PB1 HTS	ATG4B inh	MEKK2mut PB1 HTS	PREPL inh	MEKK2wt PB1 HTS	UBC13 inh	MEKK2wt confirm	MEKK2mut confirm	MEKK3-MEK5 inh
O=C(O)CCC(=O)N1N=C(c2ccc(Br)cc2)CC1c1cccs1 (stereo not given)	84	-2	-14	10	88	-3	x	x	x
COc1cccc(C(=O)NCc2ccc3[nH]c(C)cc3c2)c1	61*[inhibitor]	-1	-6	2	-6.0*	-1	77	-7	77
C=Cc1c(C)c2cc3[nH]c(cc4nc(cc5nc(cc1[nH]2)C(C)=C5CCC(=O)O)C(CCC(=O)O)=C4C)c(C)c3C=C	88	48*!	-8	40	60*[inhibitor]	-44	69	-13	98
COc1ccc(CN(C2CCCCC2C)S(=O)(=O)c2ccc(S(=O)(=O)N(C)C)cc2)cc1OC (stereo not given)	137*	-14	0	3	98	-9	99	8	104
CCOC(=O)c1c(NC(=O)CSc2nc3ccc(OC)cc3[nH]2)sc2c1CC(C)(C)NC2(C)C	x	-3	x	2	x	7	x	x	x
CCNC(=S)NNC(=O)C1CCCCC1	2.0*[inhibitor]	0	-16	2	2.0*[inhibitor]	0	103	-9	99
CC(/C=N/n1c(-c2ccccn2)n[nH]c1=S)=C\c1ccccc1	100	-3	5	9	103	-25	x	x	x
CCOC(=O)C1=C(O)c2ccccc2C(=O)/C1=C\c1ccc(C)cc1	68*[inhibitor]	-2	0	6	95	x	98	0	103
CCOc1ccc(CN(C)C(C)C(=O)Nc2ccc([N+](=O)[O-])cc2Cl)cc1OC (stereo not given)	139*	-3	-2	1	98	-6	103	3	100
Cc1ccc(S(=O)(=O)N(CCC(=O)NCc2ccc(S(N)(=O)=O)cc2)c2ccccc2)cc1	x	4	x	x	x	-2	x	x	x
CCCS(=O)(=O)N1CCN(CC2CC3C=CC2C3)CC1 (stereo not given)	108	-2	24*	5	104	-4	106	12	108
CCOc1ccccc1N(C(=O)c1snc(C(N)=O)c1N)C(C(=O)NC1CCCC1)c1ccco1 (stereo not given)	x	8	x	15	x	6	x	x	x
COc1ccccc1C(=O)NC1CCN(C(=O)Nc2ccc(F)cc2)CC1	93	4	-6	10	92	1	x	x	x
CCn1c(CCNC(=O)c2cccs2)nnc1SCC(=O)Nc1ccc(Cl)cc1	95	-7	0	-7	101	1	x	x	x
CC(C)C(=O)NNC(=O)CSc1nc(C2CCCCC2)nc2ccccc12	140*	-3	2	-1	108	-1	103	3	104
O=C(Nc1cccc(CNCCc2c[nH]c3ccccc23)c1)c1ccccc1Cl	110	-4	32*	-23	150*	12	133	11	103
CCOC(=O)Cc1csc(SCC(=O)NC2CCS(=O)(=O)C2)n1 (stereo not given)	x	-35	x	8	x	13	x	x	x
COc1ccc(-c2nnc(SCc3nnc(-c4cccs4)o3)n2CC2CCCO2)cc1 (stereo not given)	49*[inhibitor]	-13	-2	14	91	-22	106	5	102
Cc1cc(C)nc(SCC(=O)N/N=C/c2cccs2)n1	126	-5	1	2	105	-11	x	x	x
Cc1ccc(NC(=O)c2ccc(C)cc2)cc1	x	-10	x	9	x	6	x	x	x
O=c1c(Cl)c(N2CCN(c3ccc(F)cc3)CC2)cnn1C12CC3CC(CC(C3)C1)C2	148*	-2	0	39	100	1	119	18	110
OCCNCc1cc(Br)ccc1OCc1ccc(Cl)cc1	x	5	x	-38	x	9	x	x	x
O=C(Cc1ccccc1[N+](=O)[O-])NCCCc1ccccc1	98	-1	2	-5	104	1	x	x	x
CCCCOCCCN1CC(=O)N2[C@@H](Cc3c([nH]c4ccccc34)C2(C)C)C1=O	109	-4	2	8	106	2	x	x	x
NC(=O)c1nsc(C(=O)N(c2ccccc2)C(C(=O)NC2CCCC2)c2ccc3ncccc3c2)c1N (stereo not given)	102	4	3	2	102	41	x	x	x
SMILES	MEKK3 PB1 HTS	ATG4B inh	MEKK2mut PB1 HTS	PREPL inh	MEKK2wt PB1 HTS	UBC13 inh	MEKK2wt confirm	MEKK2mut confirm	MEKK3-MEK5 inh
C/C(=N/NC(=O)Cc1c(C)[nH][nH]c1=O)c1ccc(O)cc1	145*	3	2	-7	113	14	97	-5	100
C/C(=N\NC(=O)c1cccc(S(=O)(=O)N2CCCC2)c1)c1ccc(OCC(=O)N(C)C)cc1	x	-7	x	22	x	-6	x	x	x
Cc1ccc(NC(=O)CSc2nnc(-c3cccs3)o2)cc1S(=O)(=O)N1CCCCC1	135*	0	0	1	105	5	99	4	105
CCOc1ccc2nc(N(CCCN(C)C)C(=O)c3ccc(S(=O)(=O)N4CCCC4)cc3)sc2c1	106	1	16	-5	124	27	x	x	x
Cc1ccc(S(=O)(=O)N2CCN(CC(=O)N/N=C\c3ccc(O)c(O)c3)CC2)cc1	125	-3	28	10	117	5	x	x	x
CC1CCCCN1C(=O)C(=O)c1cn(CC(=O)N2CCCCCC2)c2ccccc12 (stereo not given)	96	0	-7	0	79	-11	x	x	x
O=C(Cn1cc(/C=N/NC(=O)c2cccc3ccccc23)c2ccccc21)Nc1ccc(F)cc1	38*[inhibitor]	8	-14	-4	38*[inhibitor]	-7	100	-5	100
COc1cccc(C(=O)Nc2cc(NC(=O)c3cccs3)ccc2C)c1OC	109	29	24*	-5	106	-8	104	4	105
CCCn1c(SCC(=O)NC(=O)Nc2ccc(C)cc2C)n[nH]c1=O	0.0*[inhibitor]	-15	-18	11	-5.0*[inhibitor]	7	111	5	114
CCOC(=O)C1=C(CC)Nc2ccccc2N/C1=N\S(=O)(=O)c1cc(Br)ccc1Br	98	18	-7	x	90	-16	x	x	x
Cc1ccc(-c2nc(N)sc2CC(=O)OCC(=O)N2C(C)CCCC2C)cc1 (stereo not given)	140*	-3	1	2	111	-2	98	-5	101
CN(C)CCCN(C(=O)COc1ccc(Cl)cc1)c1nc2c(F)cccc2s1	103	2	33	-24	162*	2	161	40	112
Cc1ccc(C(=O)NNc2cc(=O)n(C)c(=O)n2C)cc1C	142*	-10	0	2	105	-13	102	-8	102
